Source: PubChem BioAssay AID1159580 (chemical genetic matrix, 2015)
Screen size: about 5,500 compounds; about 2,000 (36%) were called active. Another 18% or so got no clear call; they are omitted. Cut-off read from the data, not from the text of the source: active = normalized growth mostly below about 0.91 (no sharp cut-off); inconclusive = no clear call, values can overlap the other calls; inactive = mostly above about 0.92. Some of the results follow.

Experiment: chemical genetic growth profiling, strain panel (AID 1159580);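 note: tested at 20 µM; growth read once vehicle control cultures reached saturation at 30 °C; 1 = growth at the plate median or of vehicle wells; lower values mean less growth of the strain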
Conditions: growth OD

Measured: normalized growth

CO[C@]12C[C@@H](COC(=O)c3cncc(Br)c3)CN(C)[C@@H]1Cc1cn(C)c3cccc2c13
active: S. cerevisiae deletion strains, locus YLR039C, strain RIC1, hits give low values 1.34 [resistant] | S. cerevisiae deletion strains, locus YLR262C, strain YPT6, hits give low values 1.45 [resistant]
inactive: S. cerevisiae deletion strains, locus YJR075W, strain HOC1, hits give low values 0.994 | S. cerevisiae deletion strains, locus YKL009W, strain mrt4, hits give low values 0.968 | S. cerevisiae deletion strains, locus YKL068W, hits give low values 0.997 | S. cerevisiae deletion strains, locus YKL085W, strain MDH1 (second series), hits give low values 0.995 | S. cerevisiae deletion strains, locus YKL085W, strain MDH1, hits give low values 0.995 | S. cerevisiae deletion strains, locus YKL160W, strain elf1, hits give low values 0.984 | S. cerevisiae deletion strains, locus YKL190W, strain CNB1, hits give low values 0.999 | S. cerevisiae deletion strains, locus YKR001C, strain vps1, hits give low values 1.02 | S. cerevisiae deletion strains, locus YKR026C, strain gcn3, hits give low values 1.03 | S. cerevisiae deletion strains, locus YKR091W, strain srl3, hits give low values 0.981 | S. cerevisiae deletion strains, locus YLL001W, strain dnm1, hits give low values 0.965 | S. cerevisiae deletion strains, locus YLL026W, hits give low values 0.989 | S. cerevisiae deletion strains, locus YLL041C, strain sdh2, hits give low values 0.998 | S. cerevisiae deletion strains, locus YLR027C, strain aat2, hits give low values 0.964 | S. cerevisiae deletion strains, locus YLR058C, strain SHM2, hits give low values 1 | S. cerevisiae deletion strains, locus YLR102C, strain apc9, hits give low values 1.01 | S. cerevisiae deletion strains, locus YLR113W, strain HOG1, hits give low values 0.954 | S. cerevisiae deletion strains, locus YLR221C, strain rsa3, hits give low values 0.973 | S. cerevisiae deletion strains, locus YLR258W, strain gsy2, hits give low values 0.997 | S. cerevisiae deletion strains, locus YLR262C, strain YPT6 (second series), hits give low values 1.07 | S. cerevisiae deletion strains, locus YLR268W, strain sec22, hits give low values 1.01 | S. cerevisiae deletion strains, locus YLR320W, strain mms22, hits give low values 0.983 | S. cerevisiae deletion strains, locus YLR330W, strain CHS5, hits give low values 1.01 | S. cerevisiae deletion strains, locus YLR342W, strain FKS1 (second series), hits give low values 0.968 | S. cerevisiae deletion strains, locus YLR342W, strain FKS1, hits give low values 0.975 | S. cerevisiae deletion strains, locus YLR357W, strain rsc2, hits give low values 0.969 | S. cerevisiae deletion strains, locus YLR370C, strain arc18, hits give low values 0.985 | S. cerevisiae deletion strains, locus YLR371W, strain rom2, hits give low values 1.01 | S. cerevisiae deletion strains, locus YLR384C, strain iki3, hits give low values 0.991 | S. cerevisiae deletion strains, locus YLR418C, strain cdc73, hits give low values 1.03 | S. cerevisiae deletion strains, locus YML016C, strain PPZ1, hits give low values 1.01 | S. cerevisiae deletion strains, locus YML032C, strain rad52, hits give low values 1.01 | S. cerevisiae deletion strains, locus YML120C, strain ndi1, hits give low values 0.993 | S. cerevisiae deletion strains, locus YML124C, strain tub3, hits give low values 1.01 | S. cerevisiae deletion strains, locus YMR058W, strain fet3, hits give low values 0.992 | S. cerevisiae deletion strains, locus YMR078C, strain ctf18, hits give low values 1 | S. cerevisiae deletion strains, locus YMR125W, strain sto1, hits give low values 0.977 | S. cerevisiae deletion strains, locus YMR129W, hits give low values 0.977 | S. cerevisiae deletion strains, locus YMR205C, strain PFK2, hits give low values 0.977 | S. cerevisiae deletion strains, locus YMR223W, strain ubp8, hits give low values 0.984 | S. cerevisiae deletion strains, locus YMR231W, strain pep5, hits give low values 0.997 | S. cerevisiae deletion strains, locus YMR263W, strain SAP30, hits give low values 0.997 | S. cerevisiae deletion strains, locus YMR307W, strain GAS1, hits give low values 1.08 | S. cerevisiae deletion strains, locus YNL067W, strain RPL9B, hits give low values 0.985 | S. cerevisiae deletion strains, locus YNL071W, strain lat1, hits give low values 0.944 | S. cerevisiae deletion strains, locus YNL128W, strain TEP1, hits give low values 1.01 | S. cerevisiae deletion strains, locus YNL153C, strain GIM3, hits give low values 0.99 | S. cerevisiae deletion strains, locus YNL183C, strain NPR1, hits give low values 0.912 | S. cerevisiae deletion strains, locus YNL209W, strain ssb2, hits give low values 0.996 | S. cerevisiae deletion strains, locus YNL233W, strain BNI4, hits give low values 0.997 | S. cerevisiae deletion strains, locus YNL248C, strain rpa49, hits give low values 0.934 | S. cerevisiae deletion strains, locus YNL250W, strain rad50, hits give low values 1 | S. cerevisiae deletion strains, locus YNL271C, strain bni1, hits give low values 1.01 | S. cerevisiae deletion strains, locus YNL298W, strain CLA4, hits give low values 1.01 | S. cerevisiae deletion strains, locus YNL307C, strain MCK1, hits give low values 0.975 | S. cerevisiae deletion strains, locus YNL322C, strain KRE1 (second series), hits give low values 0.985 | S. cerevisiae deletion strains, locus YNL322C, strain KRE1, hits give low values 1 | S. cerevisiae deletion strains, locus YNR049C, strain mso1, hits give low values 0.993 | S. cerevisiae deletion strains, locus YNR052C, strain pop2, hits give low values 1 | S. cerevisiae deletion strains, locus YOL006C, strain TOP1, hits give low values 1.06 | S. cerevisiae deletion strains, locus YOL012C, strain htz1 1.03 | S. cerevisiae deletion strains, locus YOL147C, strain pex11, hits give low values 1.01 | S. cerevisiae deletion strains, locus YOR001W, strain rrp6, hits give low values 0.972 | S. cerevisiae deletion strains, locus YOR061W, strain CKA2, hits give low values 1 | S. cerevisiae deletion strains, locus YOR069W, strain VPS5, hits give low values 1 | S. cerevisiae deletion strains, locus YOR070C, strain gyp1, hits give low values 0.994 | S. cerevisiae deletion strains, locus YOR080W, strain dia2, hits give low values 0.983 | S. cerevisiae deletion strains, locus YOR083W, strain WHI5, hits give low values 0.978 | S. cerevisiae deletion strains, locus YOR106W, strain vam3, hits give low values 0.968 | S. cerevisiae deletion strains, locus YOR136W, strain idh2, hits give low values 0.992 | S. cerevisiae deletion strains, locus YOR144C, strain elg1, hits give low values 1.01 | S. cerevisiae deletion strains, locus YOR184W, strain ser1, hits give low values 0.988 | S. cerevisiae deletion strains, locus YOR231W, strain MKK1, hits give low values 0.983 | S. cerevisiae deletion strains, locus YOR265W, strain rbl2, hits give low values 0.987 | S. cerevisiae deletion strains, locus YOR270C, strain vph1, hits give low values 1.01 | S. cerevisiae deletion strains, locus YOR290C, strain snf2, hits give low values 0.982 | S. cerevisiae deletion strains, locus YOR316C, strain cot1, hits give low values 1 | S. cerevisiae deletion strains, locus YPL051W, strain arl3, hits give low values 0.97 | S. cerevisiae deletion strains, locus YPL055C, strain LGE1, hits give low values 0.977 | S. cerevisiae deletion strains, locus YPL078C, strain atp4, hits give low values 0.975 | S. cerevisiae deletion strains, locus YPL106C, strain sse1, hits give low values 1.01 | S. cerevisiae deletion strains, locus YPL240C, strain hsp82, hits give low values 1.02 | S. cerevisiae deletion strains, locus YPL241C, strain CIN2, hits give low values 0.999 | S. cerevisiae deletion strains, locus YPL256C, strain CLN2, hits give low values 0.972 | S. cerevisiae deletion strains, locus YPR119W, strain clb2, hits give low values 1.01 | S. cerevisiae deletion strains, locus YPR141C, strain kar3, hits give low values 1.01 | S. cerevisiae deletion strains, locus YPR163C, strain tif3, hits give low values 1.02 | S. cerevisiae deletion strains, locus YPR167C, strain met16, hits give low values 1.01 | S. cerevisiae deletion strains, strain wtn01, hits give low values 1.02 | S. cerevisiae strains, strain wild type, hits give low values 0.993
